Data: PubChem BioAssay (NCATS)
Records with an inconclusive call do not appear. Activity calls are given as the source filed them. Unless noted, the call rests on the fitted dose curve; in most records, active means well fitted curve in the direction sought with a large enough effect; inconclusive means small, poorly fitted or top-dose-only effect, or another doubt; inactive means no such curve, though single readings can be large; an effect the other way counts as inactive or inconclusive.

Tests used:
[1] = target: Cytochrome P450 3A4 (Homo sapiens) (UniProt P08684); experiment: qHTS Assay for Activators of Cytochrome P450 3A4 (AID 885); further: nearly all actives have a fitted effect of over 65% in size
Procedure, shortened: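 Signal was normalized against complete inhibition by 57 uM ketoconazole. The reaction used 20nM CYP3A4 with 25uM Luciferin-PPXE, 10-min compound preincubation and a 60-min NADPH-supported step at RT.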

[2] = qHTS Assay for Lipid Storage Modulators (AID 1519; calls by dose curve; on activity change, negative = inhibition: on the % scale 0 is the no-effect control and ±100 the full control effect); conditions: Drosophila S3 cells, BODIPY lipid droplet/cell ratio, laser cytometry, cells loaded with oleic acid; for activity change, negative = inhibition: at 57.5 µM (top of the series)
Procedure, shortened: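 Cells seeded at 5,000 per well were treated with compounds over a concentration series and loaded with oleic acid (400 uM, as added). Lipid droplet fluorescence (488 nm excitation, 500-530 nm channel) was read by laser-scanning cytometry and normalized to 20 uM Triacsin C.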

[3] = target: Ubiquitin carboxyl-terminal hydrolase 1 (Homo sapiens) (UniProt O94782); experiment: Inhibitors of USP1/UAF1: Pilot qHTS (AID 504865); further: nearly all actives have a fitted effect of over 35% in size; further: potency means the concentration at half of the fitted maximal effect;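 on activity change, negative = inhibition: rhodamine fluorescence freed from ubiquitin-rhodamine substrate followed over time; top concentration of the series differs between compounds; on the % scale 0 is the no-effect control and ±100 the full control effect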
Procedure, shortened: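 Deubiquitinase activity followed as kinetic rhodamine fluorescence release from 150 nM Ub-Rho. 1 nM USP1/UAF1 with compound, after 15 min room-temperature preincubation, in HEPES pH 7.8 buffer containing TCEP, EDTA, BSA and Tween-20.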

[4] = target: Cytochrome P450 3A4 (Homo sapiens) (UniProt P08684); experiment: qHTS Assay for Inhibitors and Substrates of Cytochrome P450 3A4 (AID 884); further: nearly all actives have a fitted effect of over 50% in size; further: potency means the concentration at half of the fitted maximal effect; on activity change, negative = inhibition: on the % scale 0 is the no-effect control and ±100 the full control effect
Procedure, shortened: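 20 nM human CYP3A4 with 25 uM Luciferin-PPXE (at KM) in 200 mM KPO4, preincubated 10 min with compound; NADPH regeneration started a 60 min RT reaction. Luciferin detected by luminescence, normalized to 57 uM ketoconazole as full inhibition.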

[5] = Confirmation and Secondary Assay for Modulators of Hemoglobin Beta Chain Splicing at IVS2 654 locus (AID 910);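 further: HeLa cells stably carrying EGFP split by mutant beta-globin IVS2-654 intron; % of control where 0% means no effect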
Procedure, shortened: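 HeLa cells stably expressing EGFP interrupted by β-globin IVS2-654 intron, seeded overnight in Opti-MEM/2% FCS, then treated 2 days at 37 °C. Restored splicing read as total peak GFP intensity per well by laser scanning cytometry (488 nm excitation, 500–520 nm emission); 500 nM antisense PNA as control.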

[6] = Confirmation and Secondary Assay for Modulators of Hemoglobin Beta Chain Splicing at IVS2 705 locus (AID 930);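 further: HeLa cells stably expressing the EGFP-705 splicing reporter; GFP fluorescence per well restored by corrected splicing of the IVS2-705 intron in EGFP; % of control where 0% means no effect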
Procedure, shortened: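 Assay measures total GFP intensity per well in HeLa EGFP-705 cells after 2 days with compound; mis-splicing normally truncates EGFP, so fluorescence indicates corrected splicing.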

[7] = measured here: cell count channel max response
[8] = measured here: lipid channel max response

Chain of Cytochrome P450 3A4 (Homo sapiens) (P08684 whole entry, looked up): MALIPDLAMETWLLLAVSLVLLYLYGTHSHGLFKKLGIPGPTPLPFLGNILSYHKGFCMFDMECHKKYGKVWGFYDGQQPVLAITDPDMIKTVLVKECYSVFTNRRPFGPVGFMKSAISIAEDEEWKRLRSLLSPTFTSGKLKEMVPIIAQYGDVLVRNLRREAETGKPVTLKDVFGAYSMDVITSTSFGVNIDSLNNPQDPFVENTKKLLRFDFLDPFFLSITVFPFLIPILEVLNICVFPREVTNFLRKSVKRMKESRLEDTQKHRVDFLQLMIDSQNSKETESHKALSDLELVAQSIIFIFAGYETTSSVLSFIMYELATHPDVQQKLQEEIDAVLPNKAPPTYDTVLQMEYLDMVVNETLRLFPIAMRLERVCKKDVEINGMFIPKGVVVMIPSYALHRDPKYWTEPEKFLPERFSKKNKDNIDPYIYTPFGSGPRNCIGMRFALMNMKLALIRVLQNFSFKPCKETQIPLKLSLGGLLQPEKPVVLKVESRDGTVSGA
Chain of Ubiquitin carboxyl-terminal hydrolase 1 (Homo sapiens) (O94782 whole entry, looked up): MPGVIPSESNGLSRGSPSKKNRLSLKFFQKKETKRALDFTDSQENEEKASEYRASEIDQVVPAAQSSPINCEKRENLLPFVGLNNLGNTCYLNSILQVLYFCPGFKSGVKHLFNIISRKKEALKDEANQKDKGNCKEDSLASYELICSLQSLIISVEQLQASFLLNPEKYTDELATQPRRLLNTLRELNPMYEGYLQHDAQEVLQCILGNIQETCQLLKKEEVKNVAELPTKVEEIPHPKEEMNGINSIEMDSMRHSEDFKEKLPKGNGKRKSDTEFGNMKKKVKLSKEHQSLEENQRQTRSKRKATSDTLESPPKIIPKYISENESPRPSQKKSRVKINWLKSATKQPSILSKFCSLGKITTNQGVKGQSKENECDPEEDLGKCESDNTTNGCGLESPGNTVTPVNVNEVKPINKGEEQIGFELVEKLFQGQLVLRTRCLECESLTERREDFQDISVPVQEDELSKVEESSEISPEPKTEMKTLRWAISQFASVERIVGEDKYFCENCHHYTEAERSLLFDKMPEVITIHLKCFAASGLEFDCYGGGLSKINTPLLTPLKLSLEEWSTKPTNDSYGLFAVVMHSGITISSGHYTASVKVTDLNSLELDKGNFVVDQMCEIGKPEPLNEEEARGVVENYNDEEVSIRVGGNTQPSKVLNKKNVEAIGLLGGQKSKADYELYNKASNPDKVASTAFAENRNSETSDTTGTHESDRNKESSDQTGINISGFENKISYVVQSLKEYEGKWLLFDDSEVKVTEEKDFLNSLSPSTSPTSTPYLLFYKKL

Structure (SMILES) | Potency [1] | activity change, negative = inhibition [2] | max response [2, 7] [%] | max response [2, 8] [%] | Potency [3] | Potency [4] | Potency [5] | Potency [6]
C=C[C@H]1CN2CC[C@H]1C[C@H]2c1[nH]c2ccccc2c1CCO | inactive | 2.01% (inactive) | -5.69 | -2.67 | inactive |  |  | 
O=C1CCCC2C3CC(CN12)C1CCCCN1C3 (centres undefined) |  | 6.45% (inactive) | 7.08 | 15 | inactive | inactive |  | 
CC(CCC(=O)O)C1CCC2C3CC[C@H]4CC(O)CC[C@@]4(C)C3CC[C@@]12C (some centres undefined) |  | -0.0455% (inactive) | 5.89 | 10.6 | 79.4 µM (active) |  |  | 
COc1nc(NC(C)C)nc(NC(C)C)n1 |  | 2.18% (inactive) | -5.5 | -2.96 | inactive | inactive | inactive | inactive
CC(C)(C)[C@]1(O)C[C@@H]2OC(=O)C[C@@]23C(=O)O[C@@H]2OC(=O)[C@H](O)[C@]213 |  | 3.73% (inactive) | 5.67 | 8.55 | inactive | inactive |  | 
C[C@]12CCC(=O)C=C1CCc1ccc(O)cc12 | inactive | -0.872% (inactive) | -10.5 | -4.41 | inactive | 25.1 µM (active) | inactive | inactive
COc1cc2c(c(OC)c1OC)-c1ccc(O)c(=O)cc1C(NC(C)=O)CC2 (centres undefined) |  | 7.7% (inactive) | 16.6 | 36.3 | inactive | inactive |  | 
